According to the antibiotic and cytotoxicity screens of Wong et al. (2023):
Out of some 39,000 compounds screened, about 1,500 (3.8%) were called active. For the sample, actives were picked, then their nearest neighbours and some compounds at random.

system: HSkMC (human skeletal muscle cells); experiment: cytotoxicity call (relative viability < 0.9); details: 10 µM

Compound	cytotoxicity call
NCCc1ccc(O)cc1 [listing 1 of 2 here]	inactive
COC(=O)[C@@]1(Cc2ccccc2N=[N+]=[N-])N=C(c2ccc(OCCCO)cc2)O[C@H]1c1ccccc1CN=[N+]=[N-]	inactive
CC(=O)OC1CCC2(C)C(CCC3C2CCC2(C)C(C4=CC(=O)OC4)C(OC(C)=O)CC32O)C1 (stereo unspecified)	active
NC1N[C@H]2CCCC[C@@H]2N1	inactive
CC12CCC3C(CCC4CC(O)CCC43C)C1CCC2=O (stereo unspecified)	inactive
C=CCC1(C(C)CCC)C(=O)N=C([S-])NC1=O.[Na+] (stereo unspecified)	inactive
OCC(Br)(Br)Br	inactive
C[C@@H]1CC[C@@]2(OC1)O[C@H]1C[C@H]3[C@@H]4CC=C5C[C@@H](O[C@@H]6O[C@H](CO)[C@@H](O[C@@H]7O[C@@H](C)[C@H](O)[C@@H](O)[C@H]7O)[C@H](O)[C@H]6O[C@@H]6O[C@@H](C)[C@H](O)[C@@H](O)[C@H]6O)CC[C@]5(C)[C@H]4CC[C@]3(C)[C@H]1[C@@H]2C	active
c1ccc(CN2CCNCC2)nc1	inactive
CN[C@H]1C[C@@H](N)[C@H](O)[C@@H](O[C@@H]2O[C@H](CO)[C@H](O)[C@@H]3O[C@@]4(O[C@H]23)O[C@H]([C@@H](N)CO)[C@H](O)[C@H](O)[C@H]4O)[C@@H]1O	active
[N-]=[N+]=NCc1ccccc1C[C@]1(C(=O)NCc2ccccc2)N=C(c2ccc(OCCCO)cc2)O[C@H]1c1ccccc1N=[N+]=[N-]	inactive
C[C@@H]1CN([C@H](C)CO)C(=O)c2c(c3ccccc3n2C)-c2ccccc2CO[C@@H]1CN(C)C(=O)Oc1ccccc1	inactive
COc1c2c(cc3c1OCO3)CC[N+](C)=C2.[Cl-]	inactive
O=c1cccc2n1C[C@H]1CNC[C@H]2C1	inactive
Cc1cc2c(C(C)C)c(O)c(O)c(C=O)c2c(O)c1-c1c(C)cc2c(C(C)C)c(O)c(O)c(C=O)c2c1O [listing 2 of 2 here]	active
CC(=O)NN1Cc2ccccc2C1=N	inactive
CCC(COC(=O)c1cc(OC)c(OC)c(OC)c1)(c1ccccc1)N(C)C.O=C(O)C=CC(=O)O (stereo unspecified)	inactive
O=C(NC(=O)c1c(F)cccc1F)Nc1cc(Cl)c(OC(F)(F)[C@@H](F)C(F)(F)F)cc1Cl	active
Cc1cc2c(C(C)C)c(O)c(O)c(C=O)c2c(O)c1-c1c(C)cc2c(C(C)C)c(O)c(O)c(C=O)c2c1O [listing 1 of 2 here]	inactive
CC(C)C[C@@H]1C(=O)N2CCC[C@@H]2[C@]2(O)O[C@@](NC(=O)[C@@H]3C=C4c5cccc6[nH]cc(c56)C[C@@H]4N(C)C3)(C(C)C)C(=O)N12	inactive
CC(=O)[O][Hg][c]1ccccc1	active

Compound	cytotoxicity call
NCc1cc(=O)[nH]o1	inactive
COC(=O)[C@@]1(Cc2ccccc2N=[N+]=[N-])N=C(c2ccc(OCCCO)cc2)O[C@H]1c1ccccc1N=[N+]=[N-]	active
CC(C)CC1C(=O)N2CCCC2C2(O)OC(NC(=O)C3C=C4c5cccc6[nH]c(Br)c(c56)CC4N(C)C3)(C(C)C)C(=O)N12.CS(=O)(=O)O (stereo unspecified)	inactive
C=C(C)[C@@H]1CCC(C)=C[C@H]1c1c(OC)cc(C)cc1OC	inactive
CCO[C@H]1[C@H]2CC[C@@H]1NC2	inactive
CC1=NCCc2c1[nH]c1cc(O)ccc21.Cl.O.O	inactive
CCCC(C)C1(CC)C(=O)N=C([S-])NC1=O.[Na+] (stereo unspecified)	inactive
CCNS(=O)(=O)C(F)(F)C(F)(F)C(F)(F)C(F)(F)C(F)(F)C(F)(F)C(F)(F)C(F)(F)F	inactive
NCCc1ccc(O)cc1 [listing 2 of 2 here]	inactive
CN(C)c1ccc(CCN)cc1	inactive
CC1CC(C)C(=O)C(C(O)CC2CC(=O)NC(=O)C2)C1 (stereo unspecified)	inactive
C=C1CC2C(CCC3(C)C(=O)CCC23)C2(C)C=CC(=O)C=C12 (stereo unspecified)	inactive
COc1cc2c3cc1Oc1c(OC)c(OC)cc4c1C(Cc1cccc(c1)Oc1ccc(c(O)c1)CC3N(C)CC2)N(C)CC4.Cl.Cl (stereo unspecified)	inactive
Cc1ccc(OC(=O)N(C)C[C@H]2OCc3ccccc3-c3c(n(C)c4ccccc34)C(=O)N([C@H](C)CO)C[C@@H]2C)cc1	active
CC[C@@]1(O)C[C@H](O[C@H]2C[C@H](N(C)C)[C@H](O)[C@H](C)O2)c2c(cc3c(c2O)C(=O)c2c(O)ccc(O)c2C3=O)[C@H]1C(=O)OC	inactive
C1COC2(CCOCC2)CN1	inactive
CNc1ccc2oc(C[C@H]3O[C@@]4(CC[C@H]3C)O[C@H]([C@H](C)C(=O)c3ccc[nH]3)[C@H](C)C[C@H]4C)nc2c1C(=O)O	active
O=S(=O)(O)O.Oc1cccc2cccnc12	inactive
[N-]=[N+]=NCc1ccccc1C[C@]1(C(=O)N2CCCCC2)N=C(c2ccc(OCCCO)cc2)O[C@H]1c1ccccc1N=[N+]=[N-]	inactive
COc1c(C[C@@H](C)O)c2c3c(C[C@@H](C)O)c(OC)c(=O)c4c(O)cc5c(c6c(cc(O)c(c1=O)c62)OCO5)c43	active
Cn1cc([C@@H](O)c2ccccc2)[n+](C)c1	inactive

Compound	cytotoxicity call
CO[C@H]1[C@H](O)[C@@H](O[C@H]2[C@@H](C)O[C@@H](O[C@H]3[C@H](C)O[C@H](O[C@H]4CC[C@@]5(C)[C@@H](CC[C@@]6(O)[C@@H]5C[C@@H](O)[C@]5(C)[C@]6(O)CC[C@@]5(O)[C@@H](C)O)C4)C[C@@H]3OC)C[C@H]2OC)O[C@@H](C)[C@H]1O	inactive
O=[N+]([O-])C(Br)(CO)CO [listing 1 of 2 here]	active
O=[N+]([O-])c1ccc(N(CCO)CCO)c2c1no[n+]2[O-]	active
COc1ccc(OC(=O)N(C)C[C@@H]2OCc3ccccc3-c3c(n(C)c4ccccc34)C(=O)N([C@@H](C)CO)C[C@H]2C)cc1	inactive
CC[C@@H](N)[C@@H](O)c1ccc(O)c(O)c1	active
Cl.OC1CCCCC1N1CCC(c2ccccc2)CC1 (stereo unspecified)	inactive
C=C(C)[C@@H]1[C@H]2OC(=O)[C@H]1[C@]1(O)C[C@H]3O[C@]34C(=O)O[C@H]2[C@]14C	inactive
c1ccc2cc3c(cc2c1)-c1cccc2cccc-3c12	inactive
Cc1cccc2[nH]c(CCN)nc12	inactive
CC[C@@H](C)[C@H]1NC(=O)C(C(C)=O)=C1O	inactive
O=C1[O][Pt]2([NH][C@@H]3CCCC[C@H]3[NH]2)[O]C1=O	active
CC12CCC3C(CCC4CC(O)CCC43C)C1CCC2O (stereo unspecified)	inactive
Cc1noc(C)c1CN1CCNCC1	inactive
CCCCOC(=O)C1=CC(=O)CC(C)(C)O1	inactive
N#Cc1c(Cl)c(Cl)c(Cl)c(C#N)c1Cl	active
Cc1cc(N(C)C)ccc1C[C@@H](C)N	inactive
NC(=O)c1cn([C@H]2O[C@@H](CO)[C@H](O)[C@@H]2O)c2ncnc(N)c12	active
O=[N+]([O-])C(Br)(CO)CO [listing 2 of 2 here]	active
c1cc2c(cc1CN1CCNCC1)OCO2	inactive
